ELG1 repair inh: qHTS screen for small molecules that inhibit ELG1-dependent DNA repair in human embryonic kidney (HEK293T) cells expressing luciferase-tagged ELG1 | Potency, µM (highest dose often 46.1 µM), inactives show at the top dose activity change, negative = inhibition, hits mostly inhibitors | HEK293T ELG1-luciferase reporter, luminescence, 16 h; DNA damage induced by 5-fluorouridine | 2.3% of 330,000 active; further: on the % scale 0 is the no-effect control and ±100 the full control effect; nearly all actives have a fitted effect of over 55% in size
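Quantitative HTS, concentration-response format. 2,000 cells/well co-treated with 5-fluorouridine and compound, 16 hr in 5% CO2 at 37 °C; ONE-Glo luminescence read after 30 min.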
NPC1 prom act: qHTS Assay for NPC1 Promoter Activators; Potency, µM (doses to about 9.22 µM), for inactives: top-dose activation, hits mostly activators; Huh7 NPC1 promoter luciferase reporter, 24 h; 2.4% of 320,000 active; further: % of control where 0% means no effect; nearly all actives have a fitted effect of over 60% in size
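Compounds in DMSO were transferred onto Huh7 NPC1-luciferase reporter cells pre-incubated 2 h; after 24 h at 37 °C, Amplite reagent was dispensed and luminescence recorded 10 min later.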
Rab9 prom act: qHTS Assay for Rab9 Promoter Activators; Huh7 Rab9 promoter-luciferase reporter, luminescence, 24 h; Potency, µM (doses to about 9.22 µM), for the others: at the top dose activation, negative = inhibition, usual class: activators; 2.8% of 320,000 active; AID 485297, 2010; further: % of control where 0% means no effect; nearly all actives have a fitted effect of over 60% in size
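Huh7 reporter line, Rab9 promoter upstream of luciferase. Compound exposure 24 h at 37 °C in reduced-serum medium with 10% FBS. Read-out: luminescence.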
FLuc modulator: qHTS profiling assay for firefly luciferase inhibitor/activator using purifed enzyme and Km concentrations of substrates (counterscreen for miR-21 project); Luciferin 4-monooxygenase (Photinus pyralis), P08659; purified FLuc, Km substrates, luminescence inhibition; Potency, µM (doses to about 57.5 µM), inactives show at the top dose activity change, negative = inhibition, usual class: inhibitors; 6.9% of 360,000 active; AID 588342, 2011;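 further: plate controls were vehicle for no effect and reference inhibitor for full effect; nearly all actives have a fitted effect of over 55% in size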
Target sequence (P08659 whole entry, looked up): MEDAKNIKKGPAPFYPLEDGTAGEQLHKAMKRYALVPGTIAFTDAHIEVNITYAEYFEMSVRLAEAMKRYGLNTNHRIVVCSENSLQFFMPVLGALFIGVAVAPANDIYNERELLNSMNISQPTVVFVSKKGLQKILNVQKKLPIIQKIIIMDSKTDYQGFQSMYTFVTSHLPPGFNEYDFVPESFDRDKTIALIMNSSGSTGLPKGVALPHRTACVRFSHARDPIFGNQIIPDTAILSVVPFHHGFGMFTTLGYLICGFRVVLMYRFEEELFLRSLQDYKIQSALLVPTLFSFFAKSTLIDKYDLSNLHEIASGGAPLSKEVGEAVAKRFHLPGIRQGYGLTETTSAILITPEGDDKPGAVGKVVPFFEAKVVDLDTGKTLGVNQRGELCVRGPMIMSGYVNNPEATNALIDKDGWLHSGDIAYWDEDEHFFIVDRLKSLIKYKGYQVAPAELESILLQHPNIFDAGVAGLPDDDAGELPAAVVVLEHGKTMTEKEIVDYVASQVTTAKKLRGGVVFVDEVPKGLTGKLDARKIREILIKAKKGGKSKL
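Purified P. pyralis luciferase, 10 nM final, with Km-level 10 uM D-luciferin and 10 uM ATP in 50 mM Tris acetate pH 7.5, 10 mM Mg acetate, 0.01% Tween-20, 0.05% BSA; 6-point qHTS titration about 60 µM downward; luminescence read.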
SMN2 splice up: qHTS Assay for Enhancers of SMN2 Splice Variant Expression | AID 1458, 2008 | Potency, µM (series often up to 46.1 µM), for inactives: at the top dose activity change, positive = activation, most hits filed as activators | HEK293 SMN2-luciferase splicing reporter, luminescence, 30-36 h | 2.8% of 210,000 active; further: % of control where 0% means no effect; nearly all actives have a fitted effect of over 55% in size
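HEK293 cells carry an SMN2 […]–luciferase reporter in which exon 7 inclusion puts luciferase in frame. Cells were plated 10-12 h before compound addition, then incubated 30-36 h at 37C. ONE-Glo luminescence was read; sodium butyrate at 4.5 mM final served as control.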
ELG1 genotox: qHTS screen for small molecules that induce genotoxicity in human embryonic kidney (HEK293T) cells expressing luciferase-tagged ELG1; Potency, µM (series often up to 46 µM), for the others: at the highest dose activity change, positive = activation, most hits filed as activators; HEK293T ELG1-luciferase reporter, luminescence, 16 h; 1.3% of 330,000 active; AID 504466, 2011; further: % of control where 0% means no effect; nearly all actives have a fitted effect of over 60% in size
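DMSO vehicle served as control against compound-treated ELG1-luciferase HEK293T cells; exposure lasted 16 hr at 37 °C and 5% CO2, followed by ONE-Glo luminescence detection after 30 min.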
The depositor's hits bear a star; ? = inconclusive; nt = no result given; [ ] = another dose, or the depositor's remark. Rows were chosen to be rich in hits. Some 9.2% of all compounds tested hit in one or more screens of this group. The call rests on the fitted dose curve; in most records, active means well fitted curve in the direction sought with a large enough effect; inconclusive means small, poorly fitted or top-dose-only effect, or another doubt; inactive means no such curve, though single readings can be large; an effect the other way counts as inactive or inconclusive. Potency means the concentration at half of the fitted maximal effect.

SMILES	ELG1 repair inh	NPC1 prom act	Rab9 prom act	FLuc modulator	SMN2 splice up	ELG1 genotox
Cc1ccsc1/C=N\NC(=O)c1n[nH]c2c1CCC2	?	1µM*	0.631µM*	2.13µM*	1.58µM*	?
Cc1ccc(-c2csc(NC(=O)C3=COCCO3)n2)cc1	?	?	2.82µM*	15.1µM*	14.1µM*	?
O=C(C1CCN(S(=O)(=O)c2ccc3c(c2)OCCO3)CC1)N1CCc2ccccc21	23.1µM*	-11.7%	-8.9%	2.1%	-23.8%	-5.1%
Cc1cc(N/N=C/c2ccccc2[N+](=O)[O-])nc(-n2nc(C)cc2C)n1	13µM*	0.2%	-1.6%	?	nt	-0.3%
CCOc1ccccc1/C=C(/C#N)C(N)=O	?	1.7%	-1.6%	5.3%	nt	2.6%
CC(Oc1ccccc1)C(=O)OCc1cc(=O)n2nc(C(C)C)sc2n1 (stereo unspecified)	nt	nt	nt	-5.4%	nt	nt
Cc1ccc(CCNC(=O)CCCn2c(=O)c3ccccc3n(Cc3ccccc3C#N)c2=O)cc1	nt	nt	nt	-2.0%	-12.8%	nt
CC(C)(C)c1csc(NC(=O)C2=COCCO2)n1	?	3.16µM*	2.51µM*	9.53µM*	nt	?
Cc1ccccc1OCC(=O)N/N=C/c1cn(Cc2ccccc2)c2ccccc12	7.4%	-0.2%	-0.3%	-1.2%	-16.9%	0.9%
Nc1nc(-c2ccccc2)nc2sc3c(c12)CCCC3	?	2.24µM*	1.78µM*	0.269µM*	3.16µM*	4.11µM*
COC(=O)c1cccc(NC(=O)CSc2nnc(-c3ccco3)o2)c1	14.6%	-5.5%	-0.9%	4.7%	nt	4.9%
N/C(=N\OC(=O)CC1CCCCC1)c1cccnc1	?	-3.0%	-2.0%	13.5µM*	-4.5%	2.9%
COc1ccc(/C=N/NC(=O)c2cc(-c3ccccc3)nc3ccccc23)c(C(=O)O)c1OC	14.0%	2.5%	3.2%	7.57µM*	nt	3.3%
Cc1ccsc1/C=C1/SC(N2CCOCC2)=NC1=O	?	21.0%	24.3%	21.3µM*	?	19.9%
CN(C)c1ccc(NC(=O)c2cccc(C(=O)Nc3ccc(N(C)C)cc3)n2)cc1	?	2.82µM*	3.16µM*	1.51µM*	14.1µM*	5.3%
Cc1ccc(C)c(NC(=O)c2cc3ccccn3n2)c1	?	3.55µM*	2.24µM*	10.7µM*	12.6µM*	9.2µM*
COc1ccc(-c2cc(=O)[nH]c3ccccc23)cc1	4.7%	-8.4%	-0.6%	-1.1%	nt	0.4%
Cc1cccc(CSCCNC(=O)CN(c2ccccc2)S(=O)(=O)N(C)C)c1	nt	nt	nt	-0.5%	-17.7%	nt
O=C(CSc1nnc(-c2ccncc2)o1)NC1C2CC3CC(C2)CC1C3 (stereo unspecified)	?	-3.5%	-0.4%	-2.6%	2.5%	-2.4%
O=C(OCc1ccc(F)cc1)c1cc(=O)c2ccccc2o1	1.4%	-4.0%	1.0%	15.1µM*	nt	1.0%
O=C(/C=C/c1cccs1)Nc1nncs1	?	?	?	16.9µM*	nt	8.2%
Cc1ccnc(SCCn2c(N3CCN(Cc4ccccc4)CC3)nc3c2c(=O)[nH]c(=O)n3C)n1	9.2µM*	-0.2%	-7.8%	-2.2%	1.6%	-5.6%
